Here are results for 69 compounds from PubChem BioAssay AID488890 (Southern Research Specialized Biocontainment Screening …, 2010).

In all, about 320,000 compounds went through this assay and about 1,300 (0.41%) were called active. Another 3% or so got no clear call; they are omitted. The rule behind the calls is not given here. Only a sample is shown. Potency and affinity values are given separately.

The test is described as follows: growth inhibition of non-replicating M. tuberculosis (AID 488890).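 Note: plate controls were DMSO cells for no effect and high antibiotic wells for full effect.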 As to conditions: Mycobacterium tuberculosis non-replicating, at 25 µM, stronger effect = higher value.
By inhibition is commonly meant the relative decrease from the control value, in per cent. As to `O=C(O)c1ccc(-[n+]2c(-c3ccccc3)cc(-c3ccccc3)cc2-c2ccccc2)cc1`, the inhibition was -4.01%.

Regarding `CS(=O)(=O)N(CC(=O)N1CCOCC1)c1cc(C(F)(F)F)ccc1Cl`, the inhibition was -10.6%.

`COc1ccc(C(=O)OCC(=O)c2ccc(Cl)s2)c(OC)c1OC`: the inhibition worked out at 52.4%.

Take `COc1ccc(C(=O)OCC(=O)c2ccc(Br)s2)c(OC)c1`: the inhibition was 66.5%.

On to `O=C(NCCSc1ccccc1)c1ccc(CN2CCOCC2)cc1`, for which the inhibition is 11.6%.

For `Cn1c(N2CCN(C(c3ccccc3)c3ccccc3)CC2)nc2c1c(=O)[nH]c(=O)n2C`, the inhibition is -1.75%.

`Nc1ccc2c(c1)C(=O)c1ccccc1C2=O`: the inhibition was -1.17%.

For the compound `Nc1ccc2c(c1)C(=O)c1ccccc1-2`, the inhibition was 79.4%.

For the compound `O=C(CSc1nnc(C2COc3ccccc3O2)o1)Nc1ccc(F)cc1Cl` (centres undefined), the inhibition was found to be 27.9%.

Take `Cc1cc(NC(=O)CSc2nnc(C3COc4ccccc4O3)o2)no1` (centres undefined): the inhibition was 1.04%.

On to `CSC(=NNC(=O)c1ccccc1O)SC`, for which the inhibition was 14.8%.

`CC(/C=C/c1ccccc1)=N\NC(=O)CCc1ccccc1`: the inhibition is -7.22%.

On to `CCOc1ccc(/C(C)=N\NC(=O)Cc2ccccc2)cc1`, for which the inhibition came out at 3%.

Consider `C/C(=N\NC(N)=O)c1cccc(Cl)c1`, for which the inhibition is -5.88%.

Regarding `CCC/C(=N/NC(=O)c1cccc(Cl)c1)c1ccccc1`, the inhibition came out at 76.9%.

Consider `C/C(=N\NC(=O)c1ccccc1O)C1CC1`, for which the inhibition was -6.46%.

In the case of `CCOc1ccc(OCc2ccc(C(=O)N/N=C(\C)c3ccccn3)cc2)cc1`, the inhibition worked out at 94.8%.

`C/C(CCc1ccccc1)=N\NC(=O)CCc1ccccc1`: the inhibition turned out to be 2.92%.

Turning to `O=C(NCc1nnc(SCC(=O)N2CCC(Cc3ccccc3)CC2)o1)c1ccccc1F`, the inhibition is 47.1%.

Turning to `CCCCn1c(N)c(N(C)C(=O)c2cc3c(s2)CCCCC3)c(=O)[nH]c1=O`, the inhibition came to 19.5%.

Consider `Cc1ccc(N(CC(=O)NCc2ccco2)C(=O)CCC(=O)Nc2nccs2)cc1C`, for which the inhibition was -4.11%.

Turning to `CCc1ccc(NC(=O)CSc2nc(O)cc(=O)n2C2CCCC2)cc1`, the inhibition was determined as 37.7%.

As to `COc1ccc(Cl)cc1NC(=O)CN(C)C(=O)c1cc(=O)c2ccccc2o1`, the inhibition was -2.49%.

Turning to `CCOC(=O)c1sc(NC(=O)CSc2ccccn2)c(C#N)c1C`, the inhibition was determined as 5.94%.

As to `CC(=O)N(Cc1ccccc1)Cc1cn(CCC#N)nc1-c1cccc([N+](=O)[O-])c1`, the inhibition was -6.03%.

For `C/C(CC(=O)N1CCCC1)=N\NC(=O)c1cc2ccccc2cc1O`, the inhibition was 7.43%.

Turning to `C/C(=N\NC(=O)c1c[nH]c2ccccc12)c1ccc(C)o1`, the inhibition was found to be 33.3%.

`CC(=O)N1CCC(=NNC(=O)c2cc3ccccc3cc2O)CC1`: the inhibition came out at 4.69%.

For `CC(/C=C/c1ccco1)=N\NC(=O)c1cccnc1`, the inhibition came out at 12.9%.

In the case of `CC(/C=C/c1ccco1)=N/NC(=O)c1ccccc1Cl`, the inhibition was found to be 48.9%.

`C/C(=N\NC(=O)c1cc2ccccc2cc1O)c1ccc2c(c1)OCO2`: the inhibition turned out to be 14.4%.

For the compound `CCCCC(NC(=O)c1ccc(Cl)cc1)C(=O)O` (centres undefined), the inhibition is -0.66%.

As for `O=C(C[n+]1cccc(CNC(=O)c2ccc(OC(F)F)cc2)c1)Nc1ccccc1Cl`, the inhibition is 7.02%.

Take `O=C(c1ccc([N+](=O)[O-])cc1)N1CCN(Cc2ccccc2[N+](=O)[O-])CC1`: the inhibition came to 12.7%.

As to `COc1ccc(C2C(C(=O)NCCN3CCOCC3)c3ccccc3C(=O)N2C2CCCCC2)cc1` (centres undefined), the inhibition is 28.1%.

With `O=C(/C=C/NCc1cccnc1)c1ccc(Br)cc1`, the inhibition stood at 77.9%.

On to `COc1cc(NC(=O)CSc2nc(=O)n(CCN3CCOCC3)c3c2CCC3)cc(OC)c1`, for which the inhibition came to 1.82%.

Take `O=C(C1CCCN1S(=O)(=O)c1cccc2nsnc12)N1CCN(c2ccc(F)cc2)CC1` (centres undefined): the inhibition was -10%.

In the case of `COc1ccc(N(CC(=O)Nc2ccc(F)c(Cl)c2)S(=O)(=O)c2c(C)noc2C)cc1`, the inhibition turned out to be 19.1%.

Turning to `CCc1noc(C)c1C(=O)OC(C)C(=O)c1c(C)[nH]c2ccccc12` (centres undefined), the inhibition is 26.3%.

With `Cc1cnc(C(=O)OC(C)C(=O)c2c(C)[nH]c3ccccc23)cn1` (centres undefined), the inhibition came out at 12.1%.

With `CCN(CC)C(=O)CSc1nnc(-c2ccco2)o1`, the inhibition came out at 18.1%.

On to `CCCOc1ccc(C(=O)CCNc2cccc(Cl)c2)cc1`, for which the inhibition was 74.8%.

As for `O=C1NC(=O)N(Cc2ccco2)C(=O)/C1=C/c1cccn1CCOc1ccccc1Cl`, the inhibition came out at 62.6%.

As for `Cc1cccc(OCCn2cccc2/C=C2/C(=O)NC(=O)N(Cc3ccco3)C2=O)c1`, the inhibition is 49.4%.

With `O=C(NCCCOc1cccc(CN2CCCCC2)c1)c1ccc(Cl)c(Cl)c1`, the inhibition is 56.6%.

Consider `COc1cccc(Nc2nc(C)cc(C)c2C(N)=O)c1`, for which the inhibition was -12.4%.

For `COc1ccc2cc(CN(Cc3cccs3)Cc3nnnn3Cc3ccccc3)c(=O)[nH]c2c1`, the inhibition stood at 27.5%.

With `Cc1[nH]n(-c2ccccc2)c(=O)c1C(=O)c1ccc([N+](=O)[O-])cc1`, the inhibition came out at 16.4%.

As for `Cc1[nH]n(-c2ccccc2)c(=O)c1C(=O)c1cccc(F)c1`, the inhibition came out at 69%.

On to `Cc1cccc[n+]1CC(=O)/C=C1\N(C)c2ccccc2C1(C)C`, for which the inhibition was -1.75%.

As for `COc1ccc(CN2CCC(n3nccc3NC(=O)C3CC3)CC2)c(OC)c1OC`, the inhibition was -1.17%.

For `O=S(=O)(NCCN1CCOCC1)c1cc(Cl)ccc1Cl`, the inhibition turned out to be 10.9%.

In the case of `Cc1ccsc1/C=N\NC(=O)c1cc(C(C)(C)C)[nH]n1`, the inhibition came out at 12.6%.

With `Cc1cc(C(=O)N/N=C/c2ccc(C)s2)n[nH]1`, the inhibition came to 4.06%.

As to `CC(C)(C)c1cc(C(=O)N/N=C/c2ccc(-c3ccccc3[N+](=O)[O-])o2)n[nH]1`, the inhibition stood at 26.9%.

Take `Cc1cc(C(=O)N/N=C/c2cccc([N+](=O)[O-])c2O)n[nH]1`: the inhibition stood at 14.7%.

For `Cc1c(C(=O)OCC[N+]2(C)CCCCC2)oc2ccccc12`, the inhibition was -0.02%.

For `O=C(NCC(c1cccs1)N1CCOCC1)c1ccc([N+](=O)[O-])cc1` (centres undefined), the inhibition was -4.42%.

For `O=C(NCC(c1cccs1)N1CCOCC1)c1cccc([N+](=O)[O-])c1` (centres undefined), the inhibition was determined as 3.78%.

Regarding `CCOCCCN(C(=O)c1snc(C(N)=O)c1N)C(C(=O)NC1CCCC1)c1ccc(O)cc1` (centres undefined), the inhibition came out at 12.3%.

In the case of `CCCN(Cc1nnc(-c2ccccc2Cl)o1)C(=O)c1oc2ccccc2c1C`, the inhibition is -13.1%.

Consider `CCCN(Cc1nnc(-c2ccccc2Cl)o1)C(=O)c1cc2ccccc2o1`, for which the inhibition came out at 30.8%.

`O=C(C1=COCCO1)N(Cc1nnc(-c2ccccc2Cl)o1)C1CC1`: the inhibition was 2.01%.

Regarding `O=C(c1ccc(Cl)s1)N(Cc1nnc(-c2ccccc2Cl)o1)C1CC1`, the inhibition came out at 31.8%.

Regarding `COc1ccc(S(=O)(=O)N2CCOC23CCN(S(=O)(=O)c2cc(C)ccc2OC)CC3)cc1`, the inhibition stood at 5.02%.

Consider `CC(NC(=O)CC1Sc2ccccc2NC1=O)c1ccccc1` (centres undefined), for which the inhibition is 0.31%.

On to `CCN(CC)C(=O)C(=O)N/N=C/c1ccc(C(=O)OC)cc1`, for which the inhibition was -0.1%.

For `CCOc1cc2c(cc1OCC)C(c1ccc(C(=O)O)cc1)NCC2` (centres undefined), the inhibition was -6.9%.
